# Measurements taken from PubChem BioAssay (NCATS).
# Inconclusive results are not listed. Entries that show only a call come without a potency. Activity calls are given as the source filed them. Calls follow the shape of the dose curve; as a rule, active = well fitted inhibition curve with a large enough effect; inconclusive = small, poorly fitted or top-dose-only effect; inactive = flat fitted curve, though single readings scatter.
# What was measured:
# Assay in all cases: qHTS profiling for inhibitors of Plasmodium falciparum proliferation (AID 504749); also: nearly all actives have a fitted effect of over 60% in size
# Conditions in all cases: P. falciparum in erythrocytes, SYBR Green DNA, 72 h; series mostly up to 28.7 µM
# AA1029 = tested on: AA1029
# Method in brief: (§1)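 Parasite proliferation within erythrocytes, 72 h exposure. Endpoint: SYBR Green I fluorescence after overnight lysis at room temperature. Controls: 0.29 uM artemisinin, DMSO.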
# AS120 = tested on: AS120
# Method in brief: as §1
# ATS189 = tested on: ATS189
# Method in brief: as §1
# ATS95 = tested on: ATS95
# Method in brief: as §1
# C2A = tested on: C2A
# Method in brief: as §1
# CP185 = tested on: CP185
# Method in brief: as §1
# CP191 = tested on: CP191
# Method in brief: as §1
# CP192 = tested on: CP192
# Method in brief: as §1
# CP194 = tested on: CP194
# Method in brief: as §1
# CP201 = tested on: CP201
# Method in brief: as §1
# Potency is read from the fitted curve at half-maximal effect.
SMILES,Potency (AA1029),Potency (AS120),Potency (ATS189),Potency (ATS95),Potency (C2A),Potency (CP185),Potency (CP191),Potency (CP192),Potency (CP194),Potency (CP201)
O=c1oc2ccccc2c(O)c1Cc1c(O)c2ccccc2oc1=O,inactive,inactive,inactive,inactive,inactive,inactive,inactive,inactive,inactive,inactive
Nc1ccccc1C(=O)O,inactive,inactive,inactive,inactive,inactive,inactive,inactive,inactive,inactive,inactive
COC(=O)C(c1ccccc1)C1CCCCN1 (stereo unspecified),inactive,inactive,inactive,inactive,inactive,inactive,inactive,inactive,–,inactive
NC(=O)c1cc([N+](=O)[O-])cc([N+](=O)[O-])c1,inactive,inactive,–,inactive,inactive,–,–,inactive,inactive,inactive
CC(C)(C)NCC(O)c1ccccc1Cl (stereo unspecified),–,–,–,–,inactive,–,inactive,inactive,–,inactive
O=C(O)CCCc1ccc(N(CCCl)CCCl)cc1,inactive,inactive,inactive,inactive,inactive,inactive,inactive,inactive,inactive,inactive
Cc1ncsc1CCCl,inactive,inactive,inactive,inactive,inactive,inactive,inactive,inactive,inactive,inactive
C=CCN1C[C@H](C)N([C@H](c2ccc(C(=O)N(CC)CC)cc2)c2cccc(OC)c2)C[C@H]1C,–,–,–,–,–,–,–,inactive,inactive,inactive
CC(C)c1cccc(C(C)C)c1O,inactive,inactive,inactive,inactive,inactive,inactive,inactive,inactive,inactive,inactive
COP(=S)(OC)Oc1ccc(S(=O)(=O)N(C)C)cc1,inactive,inactive,inactive,inactive,inactive,inactive,inactive,inactive,inactive,inactive
COC1CC(=C(c2cccs2)c2cccs2)C[N+](C)(C)C1 (stereo unspecified),12.6 µM (active),15.8 µM (active),8.91 µM (active),–,–,6.31 µM (active),5.01 µM (active),–,–,–
Cc1nnc2n1-c1ccc(Cl)cc1C(c1ccccc1)=NC2,inactive,inactive,–,–,inactive,inactive,inactive,inactive,inactive,inactive
O=P1(N(CCCl)CCCl)NCCCO1 (stereo unspecified),inactive,inactive,inactive,inactive,inactive,inactive,inactive,inactive,inactive,inactive
CCOP(=S)(OCC)Oc1ccc2c(C)c(Cl)c(=O)oc2c1,–,–,–,–,inactive,–,–,inactive,–,–
O=C1c2ccccc2C(=O)c2ccccc21,inactive,inactive,–,inactive,inactive,inactive,–,inactive,inactive,inactive
COP(=S)(OC)SCN1C(=O)c2ccccc2C1=O,inactive,inactive,inactive,inactive,inactive,inactive,inactive,inactive,inactive,inactive
O=C1Nc2ccc(Cl)cc2C(c2ccccc2Cl)=NC1O (stereo unspecified),inactive,inactive,inactive,–,inactive,inactive,inactive,inactive,inactive,inactive

SMILES,Potency (AA1029),Potency (AS120),Potency (ATS189),Potency (ATS95),Potency (C2A),Potency (CP185),Potency (CP191),Potency (CP192),Potency (CP194),Potency (CP201)
CN1C(=O)CC(=O)N(c2ccccc2)c2cc(Cl)ccc21,inactive,inactive,inactive,inactive,inactive,inactive,inactive,inactive,inactive,inactive
NC(=O)CS(=O)C(c1ccccc1)c1ccccc1 (stereo unspecified),inactive,inactive,inactive,inactive,inactive,inactive,inactive,inactive,inactive,inactive
NCCc1ccc(O)cc1,inactive,inactive,inactive,inactive,inactive,inactive,inactive,inactive,inactive,inactive
COc1ccc2c(c1OC)C(=O)O[C@H]2[C@@H]1c2cc3c(cc2CCN1C)OCO3,–,–,–,–,–,–,–,inactive,inactive,inactive
O=C(N/N=C/c1ccc([N+](=O)[O-])o1)c1cc([N+](=O)[O-])cc([N+](=O)[O-])c1O,0.1 µM (active),0.141 µM (active),0.316 µM (active),–,0.0178 µM (active),0.0631 µM (active),0.178 µM (active),–,–,–
O=C1CN=C(c2ccccc2)c2cc([N+](=O)[O-])ccc2N1,inactive,inactive,inactive,inactive,inactive,inactive,inactive,inactive,inactive,inactive
CCC(C)(C)c1ccc(O)cc1,inactive,inactive,inactive,–,inactive,inactive,inactive,inactive,inactive,inactive
CNC(C)(C)Cc1ccccc1,inactive,inactive,inactive,inactive,inactive,inactive,inactive,–,inactive,inactive
O=C1c2ccccc2C(=O)C1C(=O)C(c1ccccc1)c1ccccc1,inactive,–,inactive,inactive,inactive,inactive,inactive,inactive,inactive,–
CC(C)NC(C)C,inactive,inactive,inactive,inactive,inactive,inactive,inactive,inactive,inactive,inactive
CC(C)(C)NCC(O)c1cc(Cl)c(N)c(C(F)(F)F)c1 (stereo unspecified),7.94 µM (active),5.62 µM (active),7.08 µM (active),–,10 µM (active),10 µM (active),4.47 µM (active),inactive,–,inactive
COc1ccc2c(c1)C13CCCC[C@@H]1C(C2)N(C)CC3 (stereo partly specified),–,inactive,inactive,–,inactive,–,inactive,inactive,–,inactive
Clc1ccc(C(c2ccc(Cl)cc2)C(Cl)(Cl)Cl)cc1,inactive,inactive,–,inactive,inactive,inactive,–,inactive,–,inactive
Clc1ccc2c(c1)C(c1ccccc1)=NCc1nncn1-2,inactive,inactive,inactive,inactive,inactive,inactive,inactive,inactive,inactive,inactive
CN1C(=O)NC(=O)C(C)(C2=CCCCC2)C1=O (stereo unspecified),inactive,inactive,inactive,inactive,inactive,inactive,inactive,inactive,inactive,inactive
CCC1(CC)C(=O)C=CNC1=O,inactive,inactive,inactive,inactive,inactive,inactive,inactive,inactive,inactive,inactive
